Six molecules from PubChem BioAssay (NCATS) can be followed below.

Structures are written as SMILES. Several values for one entry are separate records, joined by “and”; a condition that tells them apart may be missing. Equal entries are not always repeated. Results filed as inconclusive are left out. The source holds several records for some structures; these can differ, active in one and inactive in another. Activity calls are given as the source filed them. Unless noted, the call rests on the fitted dose curve; in most records, active means well fitted curve in the direction sought with a large enough effect; inconclusive means small, poorly fitted or top-dose-only effect, or another doubt; inactive means no such curve, though single readings can be large; an effect the other way counts as inactive or inconclusive. Where only a bound is given, the exact number is not on record here.

Assay [1] in a line: AP1 Signaling Pathway (AID 357; active means well fitted curve in either direction with a large enough effect, not every such curve was filed as active;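 further: ME-180 reporter cells stimulated with EGF at its EC50 level; on the % scale 0 is the no-effect control and ±100 the full control effect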). Put shortly: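 AP-1-bla ME-180 cells, Opti-MEM + 0.5% dialyzed FBS, plated overnight 37 °C. Cpd titration + EC50 EGF, 5 h 37 °C. CCF4 2.5 h RT; ex 405, em 460/530 ratio → %activity, AC50.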
For assay [2], the target named is Cytochrome P450 1A2 (Homo sapiens) (UniProt P05177). The assay is described as follows: p450-cyp1a2 (AID 410; calls by dose curve; further: potency means the concentration at half of the fitted maximal effect;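 on activity change, negative = inhibition: -100% = full effect of reference inhibitor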). The procedure, abridged: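 20nM CYP1A2, 100uM Luciferin-ME (=Km), 100mM KPO4; cpd 10 min RT; +NADPH regen, 60 min RT; stop/detect 20 min; luminescence. Normalized to furafylline 57 uM = full inhibition.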
Sequence of Cytochrome P450 1A2 (Homo sapiens) (P05177 whole entry, looked up): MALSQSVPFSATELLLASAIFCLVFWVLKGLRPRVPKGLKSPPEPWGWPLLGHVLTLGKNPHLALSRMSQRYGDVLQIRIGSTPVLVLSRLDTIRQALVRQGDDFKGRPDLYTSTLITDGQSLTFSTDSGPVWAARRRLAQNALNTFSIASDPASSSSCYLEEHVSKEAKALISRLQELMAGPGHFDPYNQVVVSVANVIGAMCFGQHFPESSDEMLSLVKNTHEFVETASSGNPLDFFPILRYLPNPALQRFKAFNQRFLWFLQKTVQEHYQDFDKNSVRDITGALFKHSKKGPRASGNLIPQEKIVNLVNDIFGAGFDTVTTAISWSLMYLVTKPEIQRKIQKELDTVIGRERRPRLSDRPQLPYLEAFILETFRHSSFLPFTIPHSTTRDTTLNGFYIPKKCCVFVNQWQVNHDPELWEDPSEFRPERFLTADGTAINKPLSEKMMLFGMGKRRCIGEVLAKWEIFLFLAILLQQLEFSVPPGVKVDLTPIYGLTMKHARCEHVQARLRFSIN
A short description of assay [3]: Stat Signaling Pathway (AID 446; active means well fitted curve in either direction with a large enough effect, not every such curve was filed as active;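 further: ME-180 cervical cancer cells given 40 pM IL-6 alongside compound; SIE-controlled beta-lactamase reporter measured as 460/530 nm FRET emission ratio; on the % scale 0 is the no-effect control and ±100 the full control effect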). The procedure, abridged: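 Normalization used AC90 stimulation (300 pM IL-6) and AC90 inhibition (125 nM pan-JAK inhibitor at 40 pM IL-6). The underlying signal is SIE-driven beta-lactamase in ME-180 cells after 5 h IL-6 exposure with compound.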
The target in assay [4] is Glucocorticoid receptor (Homo sapiens) (UniProt P04150). The assay is described as follows: GR-GFP Redistribution (AID 450;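 active means compounds whose dose series gives a full or clear partial fitted curve of increased nuclear translocation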; further: potency means the concentration at half of the fitted maximal effect). The note with it: U2OS GR-GFP nuclear translocation, laser cytometry, 2 h.
Sequence of Glucocorticoid receptor (Homo sapiens) (P04150 whole entry, looked up, the tested form may be a part): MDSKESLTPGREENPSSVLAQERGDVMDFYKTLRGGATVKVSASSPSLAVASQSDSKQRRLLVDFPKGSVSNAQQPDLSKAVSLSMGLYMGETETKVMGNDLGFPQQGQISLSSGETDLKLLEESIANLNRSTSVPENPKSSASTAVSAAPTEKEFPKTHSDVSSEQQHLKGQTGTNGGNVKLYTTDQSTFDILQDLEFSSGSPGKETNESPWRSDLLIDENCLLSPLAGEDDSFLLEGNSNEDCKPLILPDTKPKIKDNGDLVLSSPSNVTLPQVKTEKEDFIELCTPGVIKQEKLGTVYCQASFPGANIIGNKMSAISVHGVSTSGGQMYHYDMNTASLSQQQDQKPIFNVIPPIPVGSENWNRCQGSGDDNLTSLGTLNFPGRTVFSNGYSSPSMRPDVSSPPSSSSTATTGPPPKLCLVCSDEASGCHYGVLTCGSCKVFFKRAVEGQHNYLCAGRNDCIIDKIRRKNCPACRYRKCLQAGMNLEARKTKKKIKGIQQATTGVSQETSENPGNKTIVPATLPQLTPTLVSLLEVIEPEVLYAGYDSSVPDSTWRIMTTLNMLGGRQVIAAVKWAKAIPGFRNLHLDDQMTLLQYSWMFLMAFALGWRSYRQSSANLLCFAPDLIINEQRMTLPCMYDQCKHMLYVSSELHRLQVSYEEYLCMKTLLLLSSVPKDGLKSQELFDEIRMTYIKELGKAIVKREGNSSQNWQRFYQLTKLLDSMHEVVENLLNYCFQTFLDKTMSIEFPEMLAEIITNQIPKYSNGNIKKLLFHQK
Assay [5] has the same target. Put plainly: GR-EFC Redistribution (AID 451; calls by dose curve; further: potency means the concentration at half of the fitted maximal effect). The note with it: CHO-K1 GR-EFC translocation, beta-gal luminescence, 2 h. The procedure, abridged: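 Translocation of GR-ED fusion to nuclear EA restores b-gal, read by luminescence after 1 h room-temperature detection. Engineered CHO-K1 biosensor cells, 1,000/well, exposed 2 h at 37 C to titrations up to 46 uM final.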

The target in assay [6] is Mitogen-activated protein kinase 10 (Mus musculus) (UniProt Q61831). Put plainly: JNK3 AlphaScreen Assay (AID 530; active means well fitted curve in either direction with a large enough effect, not every such curve was filed as active;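 further: kinase came from lysate of stimulated human HepG2 cells; signal reports phosphorylation of biotinylated GST-cJun 1-79 at Ser73 with 10 µM ATP; on the % scale 0 is the no-effect control and ±100 the full control effect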). Put shortly: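 Kinase buffer: 20 mM Tris-HCl pH 7.6, 10 mM MgCl2, 1 mM DTT, 0.1 mM Na3VO4, 0.01% Tween-20; ATP 10 uM. Substrate biotin-GST-cJun(1-79), enzyme from activated HepG2 lysates. Detection by Ser73 phospho-antibody AlphaScreen.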
A general note: In Alpha technology, singlet oxygen from a donor bead excites a nearby acceptor bead.

The target in assay [7] is 3',5'-cyclic-AMP phosphodiesterase 4B (Homo sapiens) (UniProt Q07343). The assay is described as follows: qHTS Assay for Inhibitors of PDE-IV (AID 607; active means well fitted activation curve with a large enough effect in the main read-out, with a control signal flat, not every such curve was filed as active; further: % of control where 0% means no effect). Put shortly:
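HEK293 ACTOne cells with CNG channel (1000/well), endogenous PDE4; membrane potential dye, compounds up to 22.9 uM final. Fluorescence Ex 535/Em 590; RO 20-1724 (100 uM final) as reference.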
Background: Quantitative high-throughput screening tests each substance at several concentrations.

Assay [8] deals with Guanine nucleotide-binding protein G(i) subunit alpha-1 (Homo sapiens) (UniProt P63096). The assay is described as follows: qHTS Assay for Inhibitors of RGS12 GoLoco Motif Activity (Green Fluorophore) (AID 879).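 Further: 0% = labeled peptide with Gαi1 and full inhibition = labeled peptide alone without protein; negative values mean loss of peptide binding seen as reduced polarization.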 The procedure, abridged:
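A drop in FITC polarization marked displacement of the FITC-tagged RGS12 GoLoco peptide (10 nM) from Gαi1 (50 nM). Compounds were incubated 10 min at room temperature in Tris pH 7.5 buffer containing 150 mM NaCl, 0.1 mM GDP and 0.05% NP40; unlabeled peptide titration served as control.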

Assay [9] addresses Pyruvate kinase (Leishmania mexicana) (UniProt Q27686). Put plainly: qHTS Validation Assay for Inhibitors of Leishmania Mexicana Pyruvate Kinase (AID 945).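 Further: 0% = DMSO only neutral control wells.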 Put shortly: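 An endpoint luciferase assay: 0.2 nM LmPYK E451W turns over 0.5 mM PEP with 0.1 mM ADP for 1 h at room temperature, pH 7.2, before PKLight addition. Values are normalized to DMSO-only wells.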
Assay [10] deals with Pyruvate kinase PKM (Homo sapiens) (UniProt P14618). Put plainly: qHTS Assay for Activators of Human Muscle Pyruvate Kinase (AID 954; active means well fitted curve in the direction sought with a large enough effect, not every such curve was filed as active;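 further: 0% = uninhibited enzyme and -100% = no enzyme or full thiadiazolimine inhibition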). The procedure, abridged: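 Compound pinned into substrate mix (0.5 mM PEP, 0.1 mM ADP), then 0.1 nM PKM2 added; 1 h, RT. Stop/detection luciferase reagent added, luminescence read. Normalized to no-inhibition and no-enzyme or reference-inhibitor controls.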
Sequence of Pyruvate kinase PKM (Homo sapiens) (P14618 whole entry, looked up): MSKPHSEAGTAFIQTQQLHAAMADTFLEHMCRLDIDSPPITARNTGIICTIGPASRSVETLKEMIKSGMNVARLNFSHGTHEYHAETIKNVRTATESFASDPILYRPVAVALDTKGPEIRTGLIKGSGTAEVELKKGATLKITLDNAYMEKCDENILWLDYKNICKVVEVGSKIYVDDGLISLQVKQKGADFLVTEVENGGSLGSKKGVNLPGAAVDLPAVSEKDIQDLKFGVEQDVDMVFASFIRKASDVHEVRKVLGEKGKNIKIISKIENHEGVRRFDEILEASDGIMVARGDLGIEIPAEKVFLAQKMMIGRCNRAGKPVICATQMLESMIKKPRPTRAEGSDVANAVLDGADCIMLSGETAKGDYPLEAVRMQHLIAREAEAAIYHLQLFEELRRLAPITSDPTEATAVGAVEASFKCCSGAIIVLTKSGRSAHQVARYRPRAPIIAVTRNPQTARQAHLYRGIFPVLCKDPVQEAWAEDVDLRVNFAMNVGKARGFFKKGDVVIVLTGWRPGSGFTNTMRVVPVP

Assay [11] concerns the target Alpha-galactosidase A (Homo sapiens) (UniProt P06280). The assay is described as follows: Counterscreen for Glucocerebrosidase Inhibitors: qHTS Assay for Human alpha-Galactosidase at pH 4.5 (AID 992). Further: 0% is about no effect. Put shortly: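 Steps: enzyme (2 nM final), then compound across 0.7 nM to 77 uM, then 80 uM fluorogenic galactopyranoside substrate; incubate 20 min at room temperature; quench at pH 10; measure fluorescence at 365/440 nm.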
In general terms: A counterscreen serves to expose hits that act by an unwanted route or on another target.

In assay [12] the target is alpha-glucosidase (Oryza sativa, rice) (UniProt Q653V4). The assay is described as follows: Counterscreen for Glucocerebrosidase Inhibitors: qHTS Assay for Rice alpha-Glucosidase at pH 5.0 (AID 997).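 Further: 0% = full activity with enzyme and -100% = basal without enzyme.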 Put shortly:
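Endpoint fluorogenic assay at pH 5.0: compounds (0.7 nM to 77 uM) titrated against 4 nM rice enzyme and 400 uM 4-MU-alpha-glucoside for 20 min at room temperature; NaOH/glycine stop, read ex 365/em 440 nm, Hill-fitted AC50.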

The target of assay [13] is Alpha-galactosidase (Coffea arabica) (UniProt Q42656). Put plainly: Counterscreen for Glucocerebrosidase Inhibitors: qHTS Assay for Coffee Bean alpha-Galactosidase at pH 5.9 (AID 998).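 Further: plate controls were uninhibited enzyme for no effect and no-enzyme basal signal for full effect.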 Put shortly: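 Fluorogenic 4-MU substrate hydrolysis, 80 uM substrate and 2 nM coffee bean alpha-galactosidase, pH 5.9 citrate buffer, 20 min at room temperature, then NaOH/glycine stop. Titration 0.7 nM–77 uM, normalized to no-enzyme and enzyme controls, AC50 via Hill equation.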
Sequence of Alpha-galactosidase (Coffea arabica) (Q42656 whole entry, looked up): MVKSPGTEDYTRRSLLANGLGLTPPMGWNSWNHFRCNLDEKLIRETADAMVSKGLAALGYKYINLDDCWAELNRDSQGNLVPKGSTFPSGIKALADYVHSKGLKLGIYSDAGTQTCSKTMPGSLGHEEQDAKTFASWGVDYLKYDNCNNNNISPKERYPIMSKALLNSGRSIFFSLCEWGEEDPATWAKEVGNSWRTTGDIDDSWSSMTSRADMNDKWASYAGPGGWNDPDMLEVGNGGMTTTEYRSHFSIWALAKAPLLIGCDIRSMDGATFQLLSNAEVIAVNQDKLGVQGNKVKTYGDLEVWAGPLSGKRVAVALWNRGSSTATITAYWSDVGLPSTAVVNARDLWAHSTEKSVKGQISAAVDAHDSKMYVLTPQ

The nature of assay [14]: qHTS Assay for Lipid Storage Modulators (AID 1519; calls by dose curve). Particulars: Drosophila S3 cells, BODIPY lipid droplet/cell ratio, laser cytometry, cells loaded with oleic acid; for activity change, negative = inhibition: at 57.5 µM (top of the series). Put shortly: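 Cells seeded at 5,000 per well were treated with compounds over a concentration series and loaded with oleic acid (400 uM, as added). Lipid droplet fluorescence (488 nm excitation, 500-530 nm channel) was read by laser-scanning cytometry and normalized to 20 uM Triacsin C.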

Assay [15] addresses DNA dC->dU-editing enzyme APOBEC-3G (Homo sapiens) (UniProt Q9HC16). The assay is described as follows: qHTS for inhibitors of Vif-A3G interactions: Validation (AID 588379). Further: 0% is about no effect. Put shortly:
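Yellow fluorescence (Ex 488, Em 500-530) of Vif-coexpressing HeLa A3G-eYFP cells, scanned by Acumen cytometer, reports blocked A3G degradation. Cells plated at 700/well overnight at 37 deg C before compound addition, then a further overnight compound incubation at 37 deg C.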

The test system of assay [16] is Zika virus NS2B-NS3 protease. The assay is described as follows: Primary screen GU AMC qHTS for Zika virus inhibitors (AID 1347154).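 Further: 0% = no-inhibitor control and -100% = no-enzyme control; nearly all actives have a fitted effect of over 70% in size.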 The procedure, abridged:
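Fluorogenic AMC-substrate cleavage by noncovalent NS2B-NS3 protease complex (25 nM, pH 8.0 Tris buffer with Tween 20) followed for 15 minutes at room temperature (~20% conversion). Percent inhibition from ex340/em450 signal change, fitted by 4-parameter Hill equation.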

Assay [17] can be described thus: Primary qHTS for small molecule stabilizers of the endoplasmic reticulum resident proteome: Secreted ER Calcium Modulated Protein (SERCaMP) assay (AID 1508630). Further: on the % scale 0 is the no-effect control and ±100 the full control effect. The procedure, abridged: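 The SH-SY5Y reporter protocol was run at 3 concentrations up to 38.3 uM (primary) or 11 concentrations (follow-up): 16 h compound, 100 nM thapsigargin for 4 h, then extracellular luciferase luminescence.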

Assay [18] concerns the target Ubiquitin carboxyl-terminal hydrolase 1 (Homo sapiens) (UniProt O94782). Put plainly: Inhibitors of USP1/UAF1: Pilot qHTS (AID 504865).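 Further: rhodamine fluorescence freed from ubiquitin-rhodamine substrate followed over time; top concentration of the series differs between compounds; on the % scale 0 is the no-effect control and ±100 the full control effect; nearly all actives have a fitted effect of over 35% in size.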 Put shortly: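 USP1/UAF1 complex at 1 nM preincubated 15 min at room temperature with compound, then Ub-Rho substrate added at 150 nM final. Fluorescence (480/540 nm) read kinetically in 50 mM HEPES pH 7.8, 0.5 mM EDTA, 1 mM TCEP, 0.1 mg/ml BSA, 0.01% Tween-20.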

Assay [19] has as its target Cytochrome P450 2D6 (Homo sapiens) (UniProt P10635). The assay is described as follows: qHTS Assay for Inhibitors and Substrates of Cytochrome P450 2D6 (AID 891).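 Further: luciferin methyl ether substrate demethylated by CYP2D6 with NADPH regeneration; on the % scale 0 is the no-effect control and ±100 the full control effect; nearly all actives have a fitted effect of over 60% in size.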 Put shortly:
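Luminescent read-out of luciferin formed by 5 nM human CYP2D6 demethylating 30 uM Luciferin-ME EGE (Km level) over 60 min at room temperature after NADPH regeneration addition. Data normalized to full inhibition by 1.43 uM quinidine.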

The mark [20] stands for this setting: measured here: cell count channel max response.
Where [21] appears, read: measured here: lipid channel max response.

Sequence of 3',5'-cyclic-AMP phosphodiesterase 4B (Homo sapiens) (Q07343 whole entry, looked up): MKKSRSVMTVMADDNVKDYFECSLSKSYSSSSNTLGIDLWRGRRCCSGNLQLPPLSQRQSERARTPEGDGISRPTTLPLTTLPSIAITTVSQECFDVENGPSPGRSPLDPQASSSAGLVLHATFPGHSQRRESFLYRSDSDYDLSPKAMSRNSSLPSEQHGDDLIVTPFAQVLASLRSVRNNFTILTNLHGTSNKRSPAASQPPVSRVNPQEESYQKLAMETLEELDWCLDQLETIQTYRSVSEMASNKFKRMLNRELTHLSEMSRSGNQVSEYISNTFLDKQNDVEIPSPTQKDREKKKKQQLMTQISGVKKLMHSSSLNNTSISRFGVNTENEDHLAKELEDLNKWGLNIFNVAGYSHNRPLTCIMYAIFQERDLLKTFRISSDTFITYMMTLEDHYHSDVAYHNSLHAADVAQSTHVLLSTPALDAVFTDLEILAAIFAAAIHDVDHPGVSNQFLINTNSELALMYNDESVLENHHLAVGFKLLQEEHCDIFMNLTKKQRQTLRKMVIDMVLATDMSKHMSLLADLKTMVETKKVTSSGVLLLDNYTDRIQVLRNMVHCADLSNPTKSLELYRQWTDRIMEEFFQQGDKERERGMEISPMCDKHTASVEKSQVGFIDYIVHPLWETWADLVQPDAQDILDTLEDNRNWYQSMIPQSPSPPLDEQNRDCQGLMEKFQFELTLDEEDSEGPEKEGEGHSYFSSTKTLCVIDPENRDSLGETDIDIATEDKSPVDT
Sequence of Ubiquitin carboxyl-terminal hydrolase 1 (Homo sapiens) (O94782 whole entry, looked up): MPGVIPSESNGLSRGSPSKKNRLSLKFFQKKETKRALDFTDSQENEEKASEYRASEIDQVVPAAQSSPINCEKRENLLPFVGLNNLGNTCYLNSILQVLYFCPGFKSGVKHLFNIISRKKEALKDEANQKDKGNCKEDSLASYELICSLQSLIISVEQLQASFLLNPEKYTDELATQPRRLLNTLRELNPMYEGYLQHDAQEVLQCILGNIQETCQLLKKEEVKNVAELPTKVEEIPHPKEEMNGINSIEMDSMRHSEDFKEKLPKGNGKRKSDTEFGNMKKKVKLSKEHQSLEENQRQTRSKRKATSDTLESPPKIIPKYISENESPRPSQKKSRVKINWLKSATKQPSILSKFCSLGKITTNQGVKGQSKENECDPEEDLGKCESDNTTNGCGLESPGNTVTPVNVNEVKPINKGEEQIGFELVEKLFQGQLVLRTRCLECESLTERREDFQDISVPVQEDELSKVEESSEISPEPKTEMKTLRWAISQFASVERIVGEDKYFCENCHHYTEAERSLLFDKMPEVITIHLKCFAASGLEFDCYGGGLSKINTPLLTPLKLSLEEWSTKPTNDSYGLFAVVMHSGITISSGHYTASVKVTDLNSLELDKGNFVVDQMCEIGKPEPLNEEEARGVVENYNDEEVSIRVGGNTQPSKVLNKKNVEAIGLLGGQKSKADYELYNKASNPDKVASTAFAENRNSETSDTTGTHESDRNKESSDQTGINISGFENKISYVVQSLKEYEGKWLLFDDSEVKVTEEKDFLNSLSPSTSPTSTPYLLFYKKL
Sequence of DNA dC->dU-editing enzyme APOBEC-3G (Homo sapiens) (Q9HC16 whole entry, looked up): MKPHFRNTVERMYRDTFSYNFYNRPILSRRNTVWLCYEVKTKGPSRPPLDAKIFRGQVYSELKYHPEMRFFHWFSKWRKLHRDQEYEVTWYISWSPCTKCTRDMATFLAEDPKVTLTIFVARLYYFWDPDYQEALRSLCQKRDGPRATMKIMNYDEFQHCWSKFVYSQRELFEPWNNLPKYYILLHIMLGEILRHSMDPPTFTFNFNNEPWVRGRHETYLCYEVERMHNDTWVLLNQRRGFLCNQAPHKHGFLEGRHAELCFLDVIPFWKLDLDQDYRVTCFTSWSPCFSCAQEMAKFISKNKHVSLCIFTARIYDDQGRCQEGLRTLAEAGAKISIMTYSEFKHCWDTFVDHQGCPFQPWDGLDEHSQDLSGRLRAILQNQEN
Sequence of Guanine nucleotide-binding protein G(i) subunit alpha-1 (Homo sapiens) (P63096 whole entry, looked up): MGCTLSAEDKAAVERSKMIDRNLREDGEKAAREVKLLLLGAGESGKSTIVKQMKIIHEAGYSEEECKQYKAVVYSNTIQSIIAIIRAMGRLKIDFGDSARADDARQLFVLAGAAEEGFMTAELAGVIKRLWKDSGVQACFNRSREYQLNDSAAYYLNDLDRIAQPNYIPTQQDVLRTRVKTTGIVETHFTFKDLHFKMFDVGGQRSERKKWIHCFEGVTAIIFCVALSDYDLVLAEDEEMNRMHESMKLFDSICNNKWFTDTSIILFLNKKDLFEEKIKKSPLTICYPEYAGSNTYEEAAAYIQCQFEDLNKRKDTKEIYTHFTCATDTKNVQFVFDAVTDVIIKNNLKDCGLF
Sequence of Pyruvate kinase (Leishmania mexicana) (Q27686 2-499 E452W): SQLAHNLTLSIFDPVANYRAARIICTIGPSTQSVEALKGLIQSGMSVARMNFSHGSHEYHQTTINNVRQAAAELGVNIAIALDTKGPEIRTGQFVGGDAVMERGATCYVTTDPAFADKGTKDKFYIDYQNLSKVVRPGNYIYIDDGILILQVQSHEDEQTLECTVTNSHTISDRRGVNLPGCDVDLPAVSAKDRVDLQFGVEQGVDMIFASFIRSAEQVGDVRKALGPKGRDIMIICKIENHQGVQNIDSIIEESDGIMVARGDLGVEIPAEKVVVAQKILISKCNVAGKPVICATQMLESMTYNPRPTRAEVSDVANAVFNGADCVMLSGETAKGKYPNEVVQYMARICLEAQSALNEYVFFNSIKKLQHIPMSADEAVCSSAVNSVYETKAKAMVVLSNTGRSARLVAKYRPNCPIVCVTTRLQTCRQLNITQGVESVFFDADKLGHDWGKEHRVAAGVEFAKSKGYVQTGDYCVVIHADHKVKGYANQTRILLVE

For `Cc1o[nH]c(=O)c1C[C@H](N)C(=O)O`, the outcome in assay [1], in assay [3], in assay [6], in [8], in assay [9] and in [10] was inactive. The call in [11], in assay [12] and in assay [13] was inactive. Besides, the Potency entry in assay [2] was “inactive and 31.6 µM (active)”; in assay [4], > 46 µM (inactive); in assay [5] it was > 46 µM (inactive). The Potency result in [7], in assay [15], in assay [16] and in assay [17] was “inactive” each time. The activity change, negative = inhibition in assay [14] is 5.07% (inactive) and 0.872% (inactive) and 1.49% (inactive). The max response was 9.71% and 20.6% and -4.26% in assay [14] (setting [20]); 15.4% and 23.1% and -1.44% in assay [14] (setting [21]).

Take `CCCN1C[C@H](C)N([C@H](c2ccc(C(=O)N(CC)CC)cc2)c2cccc(OC)c2)C[C@H]1C`: the Potency in [4] and in assay [5] was > 46 µM (inactive) throughout. Further, in [6], the call was inactive. Further, the Potency entry in assay [7], in assay [18], in assay [15], in [16] and in [17] was “inactive” each time. Moreover, in assay [14], the activity change, negative = inhibition is 9.16% (inactive). The max response stood at 26.5% in assay [14] (setting [20]) and 30.1% in assay [14] (setting [21]).

Take `CNCC/C=C\c1cccnc1`: the Potency result in assay [2], in assay [7], in [18], in [16] and in assay [17] was “inactive” in each case. The Potency in [4] and in assay [5] was > 46 µM (inactive) throughout. For the same molecule, the outcome in assay [6] was inactive. Besides, in assay [14], the activity change, negative = inhibition was 4.36% (inactive). Moreover, the figures for the max response in [14] (setting [20]) and in assay [14] (setting [21]) were -7.59% and -3.17%, respectively.

For `CC(C)[C@@H]1CN[C@H](C(=O)O)[C@@H]1CC(=O)O`, the Potency in [4] and in [5] was > 46 µM (inactive) each time. Besides, the result in assay [6] was inactive. In assay [14], the activity change, negative = inhibition is 5.36% (inactive). The max response in assay [14] (setting [20]) turned out to be 14.8%; in assay [14] (setting [21]), 17.2%. Also, the Potency entry in assay [18], in [15], in assay [16] and in assay [17] was “inactive” each time.

Take `O=C(O)[C@@H]1C[C@H]2C[C@@H](CP(=O)(O)O)CC[C@H]2CN1`: the Potency in [4] and in assay [5] was > 46 µM (inactive) each time. In addition, in assay [14], the activity change, negative = inhibition is -1.59% (inactive). Also, the figures for the max response in assay [14] (setting [20]) and in assay [14] (setting [21]) were -9.16% and -11.2%, respectively. The Potency entry in assay [18], in [16] and in assay [17] was “inactive” each time.

For the molecule `CC(C)(C)c1o[nH]c(=O)c1C[C@H](N)C(=O)O`, the molecule was classed as inactive in [1], in assay [3], in assay [8], in assay [9], in assay [10] and in assay [11]. Moreover, the call in [12] and in assay [13] was inactive. For the same molecule, the Potency entry in assay [2], in assay [7], in assay [19], in assay [18], in assay [15] and in assay [16] was “inactive” each time. For the same molecule, the Potency entry in [17] is “inactive”. Moreover, the Potency in assay [4] and in assay [5] was > 46 µM (inactive) throughout. For the same molecule, the activity change, negative = inhibition in [14] was 1.88% (inactive). The max response in [14] (setting [20]) is -7.92%; in [14] (setting [21]), -7.95%.
